Data on 33 molecules can be found in PubChem BioAssay (NCATS).

Records with an inconclusive call do not appear. Calls of active or inactive are those of the source. The call rests on the fitted dose curve; in most records, active means well fitted cell-killing curve with a large enough effect; inconclusive means small, poorly fitted or top-dose-only effect, or effect the other way; inactive means flat fitted curve, though single readings scatter.
On the % scale 0 is the no-effect control and ±100 the full control effect; potency means the concentration at half of the fitted maximal effect.

This test in a line: qHTS of pediatric cancer cell lines to identify multiple opportunities for drug repurposing: Confirmatory screen for Rh18 cells (AID 1347125). Further: nearly all actives have a fitted effect of over 55% in size. As to conditions: Rh18 rhabdomyosarcoma cells, viability; series mostly up to 45.9 µM; activity change, negative = cytotoxic: at the top concentration. The source says:
Drug repurposing or repositioning has been offered as a strategy for drug development in oncology programs. This approach has special potential for childhood cancers and other rare or orphan diseases, where the expected return on new drug development has been a disincentive to pharmaceuticals.
In this project we exploit the poly-pharmacology of drugs to discover new indications via phenotypic screening of a panel of 19 well-characterized cell lines derived from solid tumors seen in children and adolescents. The goal is to identify approved drugs with previously unrecognized anticancer properties that has the potential to reveal new mechanisms and biological processes involved in carcinogenesis or drug resistance. We employed a titration-based paradigm (quantitative high-throughput screening or qHTS), where all compounds were tested at multiple concentrations for their effect on cell viability. Concentration-response curves (CRCs) were derived directly from the primary screen, and both potency and efficacy values were used to identify compounds with robust bioactivity profiles. We screened the NIH Chemical Genomics Center (NCGC) Pharmaceutical Collection (NPC) and Mechanism Interrogation Plate (MIPE) small molecule collections of approved and investigational compounds against these cell lines; and measured metabolically active cells after 48 hours of compound treatment as a proxy for cell viability.
Assay Submitter: Nathalia J. Martinez, National Center for Advancing Translational Sciences, National Institutes of Health, Rockville, MD, USA; email: natalia.martinez@nih.gov
[1] Shen, M et al. Quantitative high-throughput phenotypic screening of pediatric cancer cell lines identifies multiple opportunities for drug repurposing. Oncotarget 2017 Dec 19;9(4):4758-4772. PMID 29435139.
The cells were obtained from University of North Carolina (UNC), Pediatric Preclinical Testing Program (PPT), and Coriell Institute (CI).
qHTS cell viability assay:
Cells were assayed in growth media at a density of 500-1,000 cells/well. Five microliters of cells were dispensed into 1,536-well, white, solid-bottom, TC-treated plates (Greiner Bio One) using a multidrop dispenser and incubated at 37 degrees C, 5% CO2, under a humidified atmosphere for 5 hours. Twenty-three nanoliters of compounds and controls (neutral control DMSO or positive control bortezomib at final concentration of 2.3 µM) were subsequently transferred by Kalypsys pintool. For primary screens, the MIPE collection was tested at 11-point dilutions (final concentrations range from 0.78 nM to 46 µM) and the NPC collection at 8-point dilutions (final concentrations range from 0.59 nM to 46 µM). Compounds tested in follow-up screens were assayed at 11-point dilutions. Cells were incubated for 48 hours, followed by addition of 3 µL of CellTiter-Glo (Promega). After a 15 min incubation at room temperature, samples were analyzed for luminescence intensity using a ViewLux High-throughput CCD imager equipped with clear filters.
With `CC1(C)O[C@@H]2C[C@H]3[C@@H]4CCC5=CC(=O)CC[C@]5(C)[C@@]4(F)[C@@H](O)C[C@]3(C)[C@]2(C(=O)CCl)O1`, the “activity change, negative = cytotoxic” value was -2.59% (inactive).
Same read-out and setting: next, `CC(=O)Oc1ccc(C(c2ccc(OC(C)=O)cc2)c2ccccn2)cc1`: -22.9% (inactive).
Regarding `CCCCCCC[N+](CC)(CC)CCCCc1ccc(Cl)cc1`, the Potency was 13.1 µM (active).
As for `CCCC(=O)O[C@]1(C(=O)CO)CC[C@H]2[C@@H]3CCC4=CC(=O)CC[C@]4(C)[C@H]3[C@@H](O)C[C@@]21C`, the “activity change, negative = cytotoxic” value was -7.01% (inactive).
Turning to `C[C@H]1C[C@H]2[C@@H]3CCC4=CC(=O)C=C[C@]4(C)[C@@]3(Cl)[C@@H](O)C[C@]2(C)[C@@]1(O)C(=O)CO`, the “activity change, negative = cytotoxic” value is -17.4% (inactive).
With `CC(=O)OCC(=O)[C@@]1(OC(C)=O)[C@@H](C)C[C@H]2[C@@H]3C[C@H](F)C4=CC(=O)C=C[C@]4(C)[C@@]3(F)[C@@H](O)C[C@@]21C`, the “activity change, negative = cytotoxic” value was -16% (inactive).
The same measure, in the same setting: under `CC(C)(C(=O)c1cccnc1)c1cccnc1` stands 7.53% (inactive).
The same measure, in the same setting: under `C[C@@H]1C[C@H]2[C@@H]3CCC4=CC(=O)C=C[C@]4(C)[C@@]3(F)[C@@H](O)C[C@]2(C)[C@H]1C(=O)CO` stands 1.87% (inactive); under `CCC(C(=O)OCCN(CC)CC)c1ccccc1` (stereo not drawn), -10.3% (inactive).
On the same count and under the same terms, under `CCCCC(=O)O[C@]1(C(=O)CO)CC[C@H]2[C@@H]3CCC4=CC(=O)CC[C@]4(C)[C@H]3[C@@H](O)C[C@@]21C` stands -19.6% (inactive); under `CC(=O)OCC(=O)[C@@]1(O)CC[C@H]2[C@@H]3CCC4=CC(=O)C=C[C@]4(C)[C@H]3[C@@H](O)C[C@@]21C`, 9.38% (inactive); under `CN(C)/N=N/c1nc[nH]c1C(N)=O`, 10.2% (inactive).
Consider `COCc1c(C(C)C)nc(C(C)C)c(/C=C/[C@@H](O)C[C@@H](O)CC(=O)O)c1-c1ccc(F)cc1`, for which the Potency was 0.522 µM (active).
As to `C[C@]12C=CC(=O)C=C1CC[C@@H]1[C@@H]2[C@@H](O)C[C@@]2(C)[C@H]1CC[C@]2(O)C(=O)CO`, the “activity change, negative = cytotoxic” value was -5.32% (inactive).
As to `CN(C)C(=S)SC(=S)N(C)C`, the Potency is 5.22 µM (active).
With `CC(=O)[C@H]1CC[C@H]2[C@@H]3C[C@H](C)C4=CC(=O)CC[C@]4(C)[C@H]3[C@@H](O)C[C@]12C`, the “activity change, negative = cytotoxic” value was -18.1% (inactive).
In the case of `CC(=O)OCC(=O)[C@@]12OC(C)(C)O[C@@H]1C[C@H]1[C@@H]3C[C@H](F)C4=CC(=O)C=C[C@]4(C)[C@@]3(F)[C@@H](O)C[C@@]12C`, the “activity change, negative = cytotoxic” value is -29% (inactive).
Same read-out and setting: under `CCOc1ccc2nc3cc(N)ccc3c(N)c2c1` stands -16% (inactive).
For `COc1cccc2c1C(=O)c1c(O)c3c(c(O)c1C2=O)C[C@@](O)(C(=O)CO)C[C@@H]3O[C@H]1C[C@H](N)[C@H](O)[C@H](C)O1`, the Potency was 5.22 µM (active).
`CC1(C)O[C@@H]2C[C@H]3[C@@H]4C[C@H](F)C5=CC(=O)CC[C@]5(C)[C@H]4[C@@H](O)C[C@]3(C)[C@]2(C(=O)CO)O1`: the “activity change, negative = cytotoxic” value was -9.16% (inactive).
Still for that read-out and setting: under `O=C(CCCN1CCC(O)(c2ccc(Br)cc2)CC1)c1ccc(F)cc1` stands -23.5% (inactive); under `CC(=O)Oc1ccc2c(c1)CC[C@@H]1[C@@H]2CC[C@]2(C)[C@@H](O)CC[C@@H]12`, -26.2% (inactive); under `C=C1C[C@H]2[C@@H]3C=C(C)C4=CC(=O)CC[C@]4(C)[C@H]3CC[C@]2(C)[C@@]1(OC(C)=O)C(C)=O`, -20% (inactive).
Consider `C[C@]12CCC(=O)C=C1CC[C@H]1[C@@H]3CC[C@](O)(C(=O)CO)[C@@]3(C)C[C@H](O)[C@@]12F`, for which the “activity change, negative = cytotoxic” value was -19.7% (inactive).
Turning to `C[n+]1c2cc(N)ccc2cc2ccc(N)cc21` (tested in a mixture with another compound), the Potency is 5.85 µM (active).
Same read-out and setting: under `COc1c(C)c2c(c(O)c1C/C=C(\C)CCC(=O)O)C(=O)OC2` stands 1.31 µM (active).
`NC(CO)(CO)CO`: the “activity change, negative = cytotoxic” value is 4.65% (inactive).
In the case of `C[C@@H]1C[C@H]2[C@@H]3C[C@H](F)C4=CC(=O)C(Cl)=C[C@]4(C)[C@@]3(F)[C@@H](O)C[C@]2(C)[C@@]1(O)C(=O)CO`, the Potency is 26.1 µM (active).
For the molecule `CC(=O)O[C@]1(C(C)=O)CC[C@H]2[C@@H]3C[C@H](C)C4=CC(=O)CC[C@]4(C)[C@H]3CC[C@@]21C`, the “activity change, negative = cytotoxic” value was -19.2% (inactive).
Still for that read-out and setting: under `NC(=O)CC[C@@H]1NC(=O)[C@H](Cc2ccccc2)NC(=O)[C@H](Cc2ccc(O)cc2)NC(=O)CCSSC[C@@H](C(=O)N2CCC[C@H]2C(=O)N[C@@H](CCCN=C(N)N)C(=O)NCC(N)=O)NC(=O)[C@H](CC(N)=O)NC1=O` stands -4.47% (inactive); under `C[C@]12C=CC(=O)C=C1[C@@H](F)C[C@@H]1[C@@H]2[C@@H](O)C[C@@]2(C)[C@H]1CC[C@]2(O)C(=O)CO`, -0.0727% (inactive).
In the case of `CCCCC(CC)CN=C(N)NC(N)=NCCCCCCN=C(N)NC(N)=NCC(CC)CCCC` (stereo not drawn), the Potency is 13.1 µM (active).
For `C[C@@H]1CN(CCCn2c3ccccc3c3ccccc32)C[C@H](C)N1`, the Potency is 26.1 µM (active).
